Data from PubChem BioAssay (NCATS).
Results filed as inconclusive are left out. Where a call stands in place of a potency, no number is given. Activity calls are given as the source filed them. Calls come from the whole dose curve; as a rule, active = well fitted cell-killing curve with a large enough effect; inconclusive = small, poorly fitted or top-dose-only effect; inactive = flat fitted curve, though single readings scatter.

assay: qHTS of pediatric cancer cell lines to identify multiple opportunities for drug repurposing: Primary screen for Rh18 cells (AID 1347102); conditions: Rh18 rhabdomyosarcoma viability, CellTiter-Glo luminescence, 48 h; series mostly up to 46 µM; note: nearly all actives have a fitted effect of over 65% in size
Method in brief: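 Cells (500-1,000/well) rested 5 h, then received compounds for 48 h; metabolically active cells were measured by CellTiter-Glo luminescence. Final concentrations spanned up to 46 µM (MIPE, 11-point) or 0.59 nM-46 µM (NPC, 8-point) in primary screens, 11-point in follow-ups.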
Potency is the fitted concentration of half-maximal effect.

Which Potency does the source give for `CC(C)CN(C[C@@H](O)[C@H](Cc1ccccc1)NC(=O)O[C@H]1CO[C@H]2OCC[C@H]21)S(=O)(=O)c1ccc(N)cc1` here?
Its Potency is “inactive”.

With `CCN(CC)CCCCNc1nc2cc(Cl)c(Cl)cc2nc1-c1ccc(-c2cccs2)s1` as the compound, how does the Potency read?
The Potency was 18.7 µM (active).

Which Potency does the source give for `O=c1[nH]nc(OCCCc2ccc(Cl)cc2)c(NCc2cccnc2)c1Br` here?
Its Potency is 23.5 µM (active).

For `COc1cc2ncn(-c3cc(OCc4ccccc4S(C)(=O)=O)c(C#N)s3)c2cc1OC`, which Potency is on record?
The Potency was “inactive”.

With `CC(C)C[C@@H](N)[C@H](O)C(=O)N[C@H](C(=O)N[C@H](C(=O)N[C@@H](CC(=O)O)C(=O)O)C(C)C)C(C)C` as the compound, how does the Potency read?
The Potency was “inactive”.

For `CN1CCC[C@H]1CCO[C@](C)(c1ccccc1)c1ccc(Cl)cc1`, which Potency is on record?
Its Potency is “inactive”.

With `Cc1cnc(-c2cc(N3CCN(C(=O)CCS(C)(=O)=O)CC3)ncc2Cl)c(C)c1` as the compound, how does the Potency read?
The Potency was “inactive”.

For `CCN(CCO)CCCOc1ccc2c(Nc3cc(CC(=O)Nc4cccc(F)c4)[nH]n3)ncnc2c1`, which Potency is on record?
Its Potency is “inactive”.

For `CN1CC(=O)N2C(Cc3c([nH]c4ccccc34)[C@H]2c2ccc3c(c2)OCO3)C1=O` (stereo partly drawn), which Potency is on record?
Its Potency is “inactive”.

Which Potency does the source give for `CC[C@H](NC(=O)[C@H](C)NC)C(=O)N1C[C@@H](O)C[C@H]1Cc1c(-c2[nH]c3cc(F)ccc3c2C[C@H]2C[C@H](O)CN2C(=O)[C@H](CC)NC(=O)[C@H](C)NC)[nH]c2cc(F)ccc12` here?
Its Potency is “inactive”.

For `Cc1cccc(Nc2nc(N[C@@H]3CCCC[C@H]3N)ncc2C(N)=O)c1`, which Potency is on record?
Its Potency is 20.9 µM (active).

With `C#CCN(C)CC1=Cc2ccccc2Oc2ccccc21` as the compound, how does the Potency read?
Its Potency is “inactive”.

Which Potency does the source give for `O=c1cc(-c2ccc(O)c(O)c2)oc2cc(O)cc(O)c12` here?
Its Potency is “inactive”.
